The record followed here is PubChem BioAssay (Tox21).

Experiment [1] can be described thus: qHTS RealTime-Glo MT Cell Viability Assay in HepG2 cells - 40 hour (AID 1224870). Further: nearly all actives have a fitted effect of over 50% in size. Further: potency means the concentration at half of the fitted maximal effect. The method, boiled down:
(§1)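 HepG2 cells (600/well) mixed with RealTime-Glo MT reagent, settled 5 h at 37 C/5% CO2 before compound addition. Nonlytic NanoLuc luminescence from viable-cell prosubstrate reduction read repeatedly during 40 h treatment at 37 C.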

The nature of experiment [2]: A CellTox Green Cytotoxicity Assay to monitor cytotoxicity in HEK293 cells - 40 hour (AID 1224871). Further: nearly all actives have a fitted effect of over 45% in size. Further: potency means the concentration at half of the fitted maximal effect. The method, boiled down:
(§2)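 Tox21 screen in HEK293: membrane-impermeant cyanine dye fluoresces on binding dead-cell DNA; compound pinned 5 h post-seeding, plates held at 37 C, signal read repeatedly through 40 h.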

The nature of experiment [3]: qHTS RealTime-Glo MT Cell Viability Assay in HepG2 cells - 8 hour (AID 1224873). Further: nearly all actives have a fitted effect of over 55% in size. The method, boiled down:
as §1

Experiment [4] in a line: A CellTox Green Cytotoxicity Assay to monitor cytotoxicity in HEK293 cells - 24 hour (AID 1224875). Further: nearly all actives have a fitted effect of over 45% in size. Further: potency means the concentration at half of the fitted maximal effect. The method, boiled down:
as §2

Experiment [5] in a line: A CellTox Green Cytotoxicity Assay to monitor cytotoxicity in HepG2 cells - 16 hour (AID 1224876). Further: nearly all actives have a fitted effect of over 45% in size. Further: potency means the concentration at half of the fitted maximal effect. The method, boiled down: (§3)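 Measurements at 0, 8, 16, 24, 32 and 40 h of treatment captured CellTox Green fluorescence in HepG2 cells that had been co-plated with reagent and preincubated 5 h at 37 C/5% CO2.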
A short description of experiment [6]: A CellTox Green Cytotoxicity Assay to monitor cytotoxicity in HepG2 cells - 24 hour (AID 1224878). Further: nearly all actives have a fitted effect of over 45% in size. Further: potency means the concentration at half of the fitted maximal effect. The method, boiled down:
as §3

Experiment [7] can be described thus: A CellTox Green Cytotoxicity Assay to monitor cytotoxicity in HepG2 cells - 40 hour (AID 1224879). Further: nearly all actives have a fitted effect of over 40% in size. Further: potency means the concentration at half of the fitted maximal effect. The method, boiled down:
as §3

A short description of experiment [8]: qHTS RealTime-Glo MT Cell Viability Assay in HEK293 cells - 0 hour (AID 1224880). The method, boiled down: (§4)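 HEK293 + NanoLuc + prosubstrate, 600 cells/well; 5 h, 37 C/5% CO2; compound 23 nL in DMSO by pintool; 37 C; luminescence read at 0, 8, 16, 24, 32 and 40 h time points.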
Background: Quantitative high-throughput screening tests each substance at several concentrations.

The nature of experiment [9]: A CellTox Green Cytotoxicity Assay to monitor cytotoxicity in HEK293 cells - 32 hour (AID 1224881). Further: nearly all actives have a fitted effect of over 40% in size. Further: potency means the concentration at half of the fitted maximal effect. The method, boiled down:
as §2

A short description of experiment [10]: A CellTox Green Cytotoxicity Assay to monitor cytotoxicity in HepG2 cells - 0 hour (AID 1224882). Further: nearly all actives have a fitted effect of over 35% in size. The method, boiled down:
as §3

Experiment [11] is described as follows: A CellTox Green Cytotoxicity Assay to monitor cytotoxicity in HepG2 cells - 32 hour (AID 1224883). Further: nearly all actives have a fitted effect of over 50% in size. Further: potency means the concentration at half of the fitted maximal effect. The method, boiled down:
as §3

Experiment [12] is described as follows: A CellTox Green Cytotoxicity Assay to monitor cytotoxicity in HEK293 cells - 8 hour (AID 1224884). Further: nearly all actives have a fitted effect of over 35% in size. The method, boiled down:
as §2

A short description of experiment [13]: qHTS RealTime-Glo MT Cell Viability Assay in HepG2 cells - 16 hour (AID 1224885). Further: nearly all actives have a fitted effect of over 50% in size. The method, boiled down:
(§5)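 HepG2 suspension premixed with RealTime-Glo reagents is plated at 600 cells per well and left 5 h at 37 C/5% CO2. Compounds in DMSO then go in, and bioluminescence reflecting viable cell number is recorded over 40 h.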

Experiment [14] in a line: qHTS RealTime-Glo MT Cell Viability Assay in HEK293 cells - 8 hour (AID 1224887). Further: nearly all actives have a fitted effect of over 50% in size. Further: potency means the concentration at half of the fitted maximal effect. The method, boiled down: as §4
A short description of experiment [15]: A CellTox Green Cytotoxicity Assay to monitor cytotoxicity in HEK293 cells - 16 hour (AID 1224888). Further: nearly all actives have a fitted effect of over 35% in size. Further: potency means the concentration at half of the fitted maximal effect. The method, boiled down:
as §2

A short description of experiment [16]: qHTS RealTime-Glo MT Cell Viability Assay in HepG2 cells - 0 hour (AID 1224889). Further: nearly all actives have a fitted effect of over 50% in size. The method, boiled down:
as §5

Experiment [17] in a line: qHTS RealTime-Glo MT Cell Viability Assay in HEK293 cells - 40 hour (AID 1224874). Further: nearly all actives have a fitted effect of over 50% in size. Further: potency means the concentration at half of the fitted maximal effect. The following applies: RealTime-Glo luminescence; max response: hits give low values. The method, boiled down: as §4
Experiment [18] can be described thus: qHTS RealTime-Glo MT Cell Viability Assay in HEK293 cells - 24 hour (AID 1224886). Further: nearly all actives have a fitted effect of over 50% in size. Further: potency means the concentration at half of the fitted maximal effect. The method, boiled down: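 Reads taken at 0, 8, 16, 24, 32 and 40 h from the same wells. HEK293 cells (600/well) carried RealTime-Glo reagents from seeding, with compound added after a 5 h settle at 37 C.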
The nature of experiment [19]: qHTS RealTime-Glo MT Cell Viability Assay in HepG2 cells - 32 hour (AID 1224877). Further: nearly all actives have a fitted effect of over 55% in size. Further: potency means the concentration at half of the fitted maximal effect. The method, boiled down:
as §5

A number with no mark means an inactive call. Inconclusive results are not listed. Active and inactive are the calls of the source. The call rests on the fitted dose curve; in most records, active means well fitted curve in the direction sought with a large enough effect in the repeat runs; inconclusive means weak or mixed curves; inactive means no such curve, though single readings can be large; an effect the other way counts as inactive or inconclusive.
On the % scale 0 is the no-effect control and ±100 the full control effect.

Regarding `CC(C)(O)c1ccc(CNC(=O)c2cccnc2Oc2ccc3nonc3c2)cc1`, the Potency result in experiment [1], in experiment [2], in experiment [3], in experiment [4], in experiment [5] and in experiment [6] was “inactive” throughout. The Potency result in experiment [7], in [8], in [9], in experiment [10], in experiment [11] and in experiment [12] was “inactive” in each case. The Potency entry in experiment [13], in [14], in experiment [15] and in experiment [16] was “inactive” throughout.

Take `CCCCCCC(C)(C)C(=O)O`: the Potency result in experiment [1], in experiment [2], in experiment [3], in experiment [4], in experiment [5] and in experiment [6] was “inactive” throughout. In addition, the Potency result in experiment [7], in experiment [8], in experiment [9], in experiment [10], in [11] and in experiment [13] was “inactive” throughout. Further, the Potency entry in experiment [18], in [14], in experiment [15] and in [16] was “inactive” each time. Moreover, the max response in experiment [17] was 4.14%.

As to `COc1cc(N)c(Cl)cc1C(=O)NC1CCN(CCCOc2ccc(F)cc2)CC1OC` (stereo not given), the Potency entry in experiment [1], in experiment [2], in experiment [3], in [4], in experiment [5] and in [19] was “inactive” each time. For the same compound, the Potency result in [6], in experiment [8], in experiment [9], in experiment [10], in [12] and in [13] was “inactive” throughout. In addition, the Potency entry in experiment [15] and in [16] was “inactive” throughout. The Potency in experiment [17], in experiment [18] and in experiment [14] was 3.01 µM (active) throughout.

Regarding `CCOC(=O)c1ccc(C#Cc2ccc3c(c2)C(C)(C)CCS3)nc1`, the Potency result in experiment [1], in experiment [2], in [4], in experiment [5], in experiment [6] and in [8] was “inactive” each time. In addition, the Potency result in [9], in [10], in [13], in [15] and in experiment [16] was “inactive” each time. Also, in experiment [7], the Potency is 0.301 µM (active).

Regarding `CN1CCCC(CC2c3ccccc3Sc3ccccc32)C1` (stereo not given), the Potency in experiment [1] was 26.8 µM (active); in [2], 23.9 µM (active); in experiment [17] it was 23.9 µM (active); in experiment [4] it was 23.9 µM (active); in experiment [5] it was 23.9 µM (active); in [19], 23.9 µM (active). The Potency is 21.3 µM (active) in experiment [6]; 23.9 µM (active) in experiment [7]; 23.9 µM (active) in [9]; 21.3 µM (active) in experiment [11]; 23.9 µM (active) in experiment [18]; 23.9 µM (active) in experiment [15]. Further, the Potency result in [3], in [10], in experiment [12] and in [14] was “inactive” in each case.

On to `O=c1c(O)c(-c2ccc(O)cc2)oc2cc(O)cc(O)c12`, for which the Potency result in [1], in experiment [2], in experiment [3], in experiment [4], in experiment [5] and in experiment [19] was “inactive” each time. Further, the Potency result in experiment [6], in experiment [7], in experiment [8], in [9], in experiment [10] and in experiment [11] was “inactive” throughout. Moreover, the Potency entry in [12], in experiment [13], in [15] and in experiment [16] was “inactive” each time.

As for `CCOC(=O)c1ccc(O)c(O)c1`, the Potency entry in experiment [1], in experiment [2], in [3], in experiment [4], in experiment [19] and in experiment [6] was “inactive” throughout. Further, the Potency entry in experiment [7], in experiment [8], in experiment [11], in experiment [12], in experiment [13] and in experiment [18] was “inactive” in each case. Moreover, the Potency entry in experiment [14], in [15] and in experiment [16] was “inactive” in each case. Besides, in experiment [17], the max response was -21.6%.
